About 14,000 (4.5%) of roughly 310,000 compounds showed an effect of 50% or more. Effects have a minus sign here. This excerpt belongs to a sample that is enriched for strong results.
target: human ether-à-go-go-related gene (hERG) potassium channel (human, UniProt Q12809); test: primary screen, population patch clamp on CHO cells stably expressing hERG; higher = less effect of the substance
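Note: peak tail current of the secondary pulse compared with the same well before compound.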

human ether-à-go-go-related gene (hERG) potassium channel, sequence (Q12809 whole entry, looked up): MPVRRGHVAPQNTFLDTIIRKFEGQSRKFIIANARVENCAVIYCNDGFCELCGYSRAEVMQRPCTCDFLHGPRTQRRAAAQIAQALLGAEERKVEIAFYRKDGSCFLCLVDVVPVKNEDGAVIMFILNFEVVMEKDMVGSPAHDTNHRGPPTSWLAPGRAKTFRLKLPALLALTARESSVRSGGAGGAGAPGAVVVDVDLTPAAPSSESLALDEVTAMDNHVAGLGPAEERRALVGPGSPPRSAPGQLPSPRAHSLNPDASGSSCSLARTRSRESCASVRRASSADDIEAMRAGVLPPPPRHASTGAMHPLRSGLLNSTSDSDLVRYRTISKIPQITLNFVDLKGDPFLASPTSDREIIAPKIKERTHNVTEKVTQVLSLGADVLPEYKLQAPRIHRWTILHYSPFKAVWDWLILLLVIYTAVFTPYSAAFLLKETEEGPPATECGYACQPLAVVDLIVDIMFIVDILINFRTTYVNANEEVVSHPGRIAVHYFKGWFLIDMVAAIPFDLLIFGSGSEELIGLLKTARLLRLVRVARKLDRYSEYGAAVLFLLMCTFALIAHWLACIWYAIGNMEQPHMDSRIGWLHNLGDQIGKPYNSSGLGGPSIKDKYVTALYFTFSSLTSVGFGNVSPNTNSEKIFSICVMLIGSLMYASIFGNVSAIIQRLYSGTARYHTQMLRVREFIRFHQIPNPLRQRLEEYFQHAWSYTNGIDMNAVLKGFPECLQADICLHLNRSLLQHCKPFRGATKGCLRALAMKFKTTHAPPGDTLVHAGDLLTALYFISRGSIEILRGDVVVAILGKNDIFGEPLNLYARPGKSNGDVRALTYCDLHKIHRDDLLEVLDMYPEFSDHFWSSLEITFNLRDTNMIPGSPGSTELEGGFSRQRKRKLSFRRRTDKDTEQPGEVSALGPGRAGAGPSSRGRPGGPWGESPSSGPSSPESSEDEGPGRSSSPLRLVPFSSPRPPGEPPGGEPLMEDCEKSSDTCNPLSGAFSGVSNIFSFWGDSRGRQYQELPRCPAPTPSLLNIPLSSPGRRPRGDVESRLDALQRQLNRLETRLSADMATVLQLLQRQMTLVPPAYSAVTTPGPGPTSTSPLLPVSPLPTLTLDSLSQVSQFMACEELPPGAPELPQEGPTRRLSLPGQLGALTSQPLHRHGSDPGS

SMILES	hERG current change (%, negative = inhibition) at 10uM [%]
C=C1SC(=Nc2c(C)cccc2Cl)N(C(=O)c2sc3ccccc3c2Cl)C12CCCCC2	25.8
CCOc1ccc2nc(C)cc(Nc3ccc4c(c3)OCCO4)c2c1.Cl	-72.4
COCCn1c(CN(C)Cc2ccccc2)nc2c1c(=O)n(C)c(=O)n2C	-6.15
COc1cccc2c(=O)cc(C)n(CC(=O)Nc3cccc(C)c3)c12	-59.4
O=[N+]([O-])c1ccccc1NCc1ccc(Cl)cc1	-19.5
O=c1[nH]c(CN2CCNCC2)nc2ccccc12	-23.4
CC1(OC(=O)C2CCCC2)C(=O)C=C2C=C(c3ccsc3)N(CCCCO)C=C2C1=O (stereo not drawn)	1.16
O=C(NCCc1ccccc1)C1CCN(S(=O)(=O)c2ccc(-c3nn[nH]n3)cc2)CC1	-18.7
COc1ccccc1NC(=O)N1CCC(C(=O)c2ccc(Cl)cc2)CC1	-72.7
O=C(COC(=O)CC1CC2CCC1C2)Nc1ccc(F)cc1 (stereo not drawn)	-22.4
COc1ccc(OC)c(CNC(=O)C2CCN(S(=O)(=O)N3CCC(C)CC3)CC2)c1	-31.8
C/C(=N\NC(=O)CN(c1ccc(Oc2ccccc2)cc1)S(C)(=O)=O)C(C)(C)C	7.07
Cc1cccc(OCCc2nnc(N)s2)c1C	15.2
CC1=C(C(=O)Nc2ccccc2)C(c2ccc(C)o2)n2c(s/c(=C/c3ccccc3)c2=O)=N1 (stereo not drawn)	18.1
O=C(CSc1ncccc1C(=O)O)c1ccccc1	6.47
O=C(c1ccccc1[N+](=O)[O-])N1CCN(Cc2ccc3c(c2)OCO3)CC1	-13.4
COc1ccc(CN2C(=O)c3ccccc3C2=O)cc1C(=O)N(C)CC(=O)Nc1c(C)cccc1C	-16.7
CCCCCN(C(=O)CN1CCC(Cc2ccccc2)CC1)c1c(N)n(CCCC)c(=O)[nH]c1=O	-48.1
COC(=O)c1ccc(NC(=O)CCN2CCN(Cc3ccccc3)CC2)cc1	-58.6
COc1ccccc1NC(=O)c1ccc(C(=O)c2ccccc2)o1	-69.4
Cc1nnc(SCC(=O)Nc2ccc3c(c2)OCCO3)n1N	12.4
COc1cc2c(cc1OC)CN(C(=O)c1cccc(S(=O)(=O)N(C)C)c1)CC2	6.05
CCOC(=O)c1oc2ccccc2c1COC(=O)C(C)NC(=O)c1ccco1 (stereo not drawn)	-16.5

SMILES	hERG current change (%, negative = inhibition) at 10uM [%]
COc1ccc(-c2c(S(=O)(=O)c3ccccc3)cnn2-c2ccccc2)cc1	-2.43
COc1ccccc1C1CC(c2cccc(NS(C)(=O)=O)c2)=NN1S(=O)(=O)c1ccccc1 (stereo not drawn)	3.08
COc1ccc(C(=O)C2CCN(CC(=O)Nc3ccccc3F)CC2)cc1	-17.2
COc1ccc(CN2C(=O)[C@H]3Cc4c([nH]c5ccccc45)C(C)(C)N3C2=O)cc1	7
O=C(NC1CCCCC1)N1CCN(C(=O)c2ccco2)CC1	-6.24
O=C(Cn1nc(-c2ccccc2)ccc1=O)NCCN1CCN(c2cccc(Cl)c2)CC1	-24.4
C=CCn1c(Cc2ccccc2)n[nH]c1=S	11.7
CCN1CCCC1CNCc1cccc(OC)c1OCc1ccc(F)cc1.Cl (stereo not drawn)	-69.5
c1ccc(-n2c(SCc3nc(-c4cccs4)no3)nnc2-c2ccco2)cc1	-42.6
Cc1cccc(/C(N)=N/OC(=O)c2ccc(Cl)cc2Cl)c1	8.46
CCOC(=O)c1csc(NC(=O)c2ccc(OCC)cc2)n1	-14.9
COc1ccc(NC(=O)c2ccc(-n3c(C)ccc3C)cc2)c(OC)c1	-24.3
O=C(CN1C(=O)NC2(CCCCCC2)C1=O)NCCc1ccc(F)cc1	-13
O=C(C1CC1)N1CCCN(C(=O)C2CC2)CC1	16.3
CCOCCCn1c(=N)c(S(=O)(=O)c2ccc(C)cc2)cc2c(=O)n3cc(C)ccc3nc21	11.6
Cc1c(NS(=O)(=O)c2ccc(Br)cc2)c(=O)n(-c2ccccc2)n1C	-6.03
CCOC(=O)C1(CCOc2ccccc2)CCN(Cc2ccc(C)s2)CC1	-89.8
Cc1cc(C)nc(SCc2ccc(C(=O)N/N=C/c3ccncc3)cc2)n1	-50.5
C=CCN=C1N[C@@H](c2ccccc2)C(C(=O)OC)=C(C)N1CCOC	-13
CCN1CCN(C(=O)/C=C/c2ccc(C)cc2)CC1	-23.1
CC1=C(C(=O)OCC(Cl)(Cl)Cl)N2C(=O)C(NC(=O)Cc3ccccc3)C2SC1 (stereo not drawn)	15.5
CCOC(=O)c1c(OCCO)nn(-c2ccc(Cl)cc2)c1N	-51.8
COc1ccc(S(=O)(=O)N2CCCC(C(=O)N3CCN(C)CC3)C2)cc1Cl (stereo not drawn)	-12.4

SMILES	hERG current change (%, negative = inhibition) at 10uM [%]
CCN1CCN(C(=O)c2cc3nc(-c4ccccc4)cc(C(F)(F)F)n3n2)CC1	-22
CCN(Cc1ccccc1)C(=O)CN1C(=O)COc2ccc(S(=O)(=O)N3CCCCCC3)cc21	-8.9
O=C(COc1ccccc1)N1CCN(C(=O)c2ccco2)CC1	-8.03
CN1/C(=C\C(=O)CSc2nnc(N)s2)C(C)(C)c2ccccc21	0.532
COc1ccc(-n2cc(CNCC3CCOCC3)c(-c3cccc(F)c3)n2)cc1	-78.5
CC(C)Cn1c(CN2CCN(C(=O)c3ccco3)CC2)nc2c1c(=O)n(C)c(=O)n2C	-12.2
COc1ccc(OC)c(N(CC(=O)NCc2ccccc2)S(=O)(=O)c2ccc(OC)c(OC)c2)c1	18.3
CCn1c(CNC(=O)c2cccs2)n[nH]c1=S	3.27
CCOC(=O)Nc1ccc2c(c1)N(C(=O)OC)c1ccccc1CC2	-2.44
CCOC(=O)c1nc(C)n(-c2ccc(Cl)cc2Cl)n1	8.75
CSc1nnc(-c2ccccc2)n1C	5.22
Cl.NCCc1ccc(OCc2ccccc2)c(OCc2ccccc2)c1	-22.1
CCCNC(=O)CSc1nc2ccccc2c(=O)n1CCC	3.3
c1ccc(Cn2cc(-c3ccccc3)cn2)cc1	-2.61
CCOC(=O)c1ccc(NC(=O)NCCN2CCCCC2)cc1	-31.6
CCn1cc(CN2CCC(n3nccc3NC(=O)c3cccc(F)c3)CC2)cn1	-6.71
O=C(C1CCN(CCCc2ccccc2)CC1)N(CCc1ccccc1)Cc1ccccc1.O=C(O)C(=O)O	-75
O=S(=O)(/N=C(/Nc1ccccc1)C(F)(F)F)c1ccccc1	-20.7
COc1ccc(NC(=O)COC(=O)CCNS(=O)(=O)c2ccccc2)cc1OC	23.2
O=C(N/N=C/c1cccs1)c1ccco1	11.8
COCCN(CCOC)c1ncc(Cl)c(C(=O)c2c(C)cc3ccccn23)n1	-4.6
CCCCn1c(SCC(=O)Nc2cc(C)on2)nnc1-c1cccs1	-48.3
COCCn1nnnc1C(c1ccc(OC)cc1OC)N1CCN(c2ccccc2)CC1 (stereo not drawn)	-70.8

SMILES	hERG current change (%, negative = inhibition) at 10uM [%]
CCN(CC)CCOC(=O)c1cccc(Cl)c1.Cl	-32.4
COc1ccc(S(=O)(=O)N2CCC3(CC2)OCCN3S(=O)(=O)c2ccc(OC)cc2)cc1	-24.1
Cn1nc(-c2ccc(N3CCCCC3)c(NC(=O)c3ccco3)c2)c2ccccc2c1=O	9.65
Cc1ccc(C)c(OCC(O)CN2C(C)CCCC2C)c1.Cl (stereo not drawn)	-67.9
COc1ccccc1NC(=O)COc1ccc(/C=N/NS(=O)(=O)c2ccc(C)cc2)cc1	20.1
CC(CCc1ccccc1)NCC(O)c1ccc(O)c(C(N)=O)c1.Cl (stereo not drawn)	-30.6
CC1=C(C)C(OCCBr)N(c2cc(O)c(Cl)cc2F)C1=O (stereo not drawn)	4.66
CCN1CCCC1CNCc1ccccc1OCc1ccc(F)cc1.Cl (stereo not drawn)	-65
O=C(c1ccco1)N1N=C(c2ccc3nccnc3c2)CC1c1ccccc1 (stereo not drawn)	-22.3
O=C(NCCc1ccccc1)c1cccnc1	7.59
CN(C)CCCNc1oc(/C=C/c2ccccc2)nc1C#N	-32.5
Cc1csc(NC(=O)CN2CCCCCC2)n1.O=C(O)C(=O)O	14.3
Nn1c(SCc2cccc(F)c2)nnc1-c1ccncc1	-4.03
Cc1ccc2nc(SCC(=O)Nc3ccc(C(N)=O)cc3)[nH]c2c1	3.74
Cc1ccc2c(Cl)cc(Cl)c(OCC(=O)N3CCOCC3)c2n1	-8.28
COc1cccc(NC(=O)c2c(F)cccc2F)c1	-6.78
Cl.OC(CNCc1ccccc1)COCc1ccc(Cl)cc1 (stereo not drawn)	-50.3
Cc1cccc(OCC(=O)N/N=C/c2cc([N+](=O)[O-])ccc2N2CCOCC2)c1	-9.73
Cc1cccn2c(=O)c(/C=C(\C#N)S(=O)(=O)c3ccccc3)c(N3CCN(C)CC3)nc12	-45.5
CC(=O)c1ccc(OCC(O)CNCc2ccc3c(c2)OCO3)cc1 (stereo not drawn)	-26.1
COc1ccc(/C=N/NC(=O)c2nnn(-c3nonc3N)c2-c2cccs2)c(OC)c1	13.1

Source: paper PMC4336329 (PLoS ONE, 2015)
